Measurements from ChEMBL document CHEMBL4513216, “Probing the Open Global Health Chemical Diversity Library for Multistage-Active Starting Points for Next-Generation Antimalarials” (ACS Infect Dis, 2020).
Out of some 69,000 compounds screened, about 8,600 (12%) showed an effect of 50% or more. The entries come from a sample that favours strong results as a whole.

What follows are compounds tested on Plasmodium berghei (assay: Screen against P. berghei liver stage (PbLuc), transformed with Luciferase, at 10uM). Details: tested at 10 uM.
Format: functional, HepG2
`CCOC1COC2(CCN(Cc3cccc(C#N)c3)CC2)C1` (stereo not drawn) was tested, and the INHIBITION was 29.7%.
Work on `Cc1ccc(C(=O)NC2CCCN(C)C2)c(=O)[nH]1` (stereo not drawn) yielded an INHIBITION of 8.51%.
`NC(=O)C1CN(C(=O)Nc2ccccc2N2CCCCCC2)CCO1` (stereo not drawn) was tested, and the INHIBITION was -22.7%.
Compound `O=C(CN1C=Nc2ccccc2S1(=O)=O)NCCCc1ccccc1` has an INHIBITION of 55.2%.
`CN(C)CCn1c2c(ccc1=O)CCN(C(=O)c1cccs1)CC2` was tested, and the INHIBITION was 13.5%.
`CC(C)Cc1noc(CN2CCC(NC(=O)c3cccs3)CC2)n1` was tested, and the INHIBITION was 53.5%.
In the case of `COCCn1c2c(ccc1=O)CC(NCc1cccnc1OC)CC2` (stereo not drawn), the INHIBITION was 41.2%.
Compound `CNC(=O)C(C)S(=O)(=O)Cc1csc(-c2cccs2)n1` (stereo not drawn) has an INHIBITION of 30.1%.
With `CN(C)CC1(O)CCCN(Cc2ccccc2OCC(=O)N(C)C)C1` (stereo not drawn) the INHIBITION was 47.6%.
`CCCc1ccc(OCCNCc2ccco2)c(OC)c1` was tested, and the INHIBITION was 1.71%.
With `Cc1cc(NC2CCCN(Cc3ccc(F)cc3)C2)n2nc(C)cc2n1` (stereo not drawn) the INHIBITION was 67.3%.
`Cc1oc(C(=O)O)cc1S(=O)(=O)Nc1cc(Br)ccc1F` was tested, and the INHIBITION was -0.96%.
`Cc1noc(CNC(=O)c2ccccc2-n2cc(CN)cn2)n1` was tested, and the INHIBITION was 20.8%.
`CN1CCC(C(=O)N2CCC(c3ccc4c(N)n[nH]c4n3)CC2)CC1` showed an INHIBITION of 34.75%.
`Cn1ccc2c(-c3cc(N4CCOCC4)ncn3)ccnc21` was tested, and the INHIBITION was -3.96%.
In the case of `COC(=O)c1cccc(C(=O)N2CCN(c3cccc(C)c3C)CC2)n1`, the INHIBITION was 74.2%.
In the case of `CCOC(=O)[C@@H]1[C@H]2CN(C(=O)OC)CCN2C[C@H]1c1ccccc1`, the INHIBITION was -43.6%.
In the case of `CO[C@H]1CN(C(=O)c2ccc3oc(C)cc3c2)CC[C@@]12CCCO2`, the INHIBITION was 21.6%.
`O=S(=O)(c1cc(F)ccc1F)N1CCCC1c1ccncc1` (stereo not drawn) showed an INHIBITION of 19.3%.
`Cc1cccc(NC(=O)Cn2nc3ccccn3c2=O)c1C` showed an INHIBITION of -7.35%.
In the case of `CCC[C@@H]1CN(C(=O)c2cc3ccccc3s2)C[C@H]1NS(C)(=O)=O`, the INHIBITION was 20.1%.
In the case of `CCc1cc(CN(C)Cc2nc(-c3ccc(OC)cc3F)oc2C)on1`, the INHIBITION was 39.9%.
In the case of `CN(CCCc1cc(-c2ccccc2)no1)S(C)(=O)=O`, the INHIBITION was -42.55%.
`COc1cc(CN2CCCCCC2c2cccs2)cc(OC)c1O` (stereo not drawn) gave an INHIBITION of 50.8%.
In the case of `Cc1ccc(CN2CC3(CCN(C(=O)c4cscn4)C3)C2)o1`, the INHIBITION was 54.7%.
In the case of `CN(C)c1nccc(NCc2cc(-c3cccs3)n[nH]2)n1`, the INHIBITION was 18.9%.
`c1nc(N2CCOCC2)ncc1-c1cncn1CCCN1CCCCC1` gave an INHIBITION of 26.585%.
Work on `Cc1cnn(CC2CCCN2Cc2cc(=O)n3ccccc3n2)c1` (stereo not drawn) yielded an INHIBITION of 28.3%.
`Cc1cc(CN(C)C(=O)C(c2cccnc2)N2CCOCC2)n[nH]1` (stereo not drawn) showed an INHIBITION of 51.7%.
Compound `Oc1cc(CNCCCN2CCCC2)nc2ccc(F)cc12` has an INHIBITION of 62.8%.
With `CN(C)c1cc(C2CCCN(C(=O)Cn3cc(Cl)cn3)C2)ccn1` (stereo not drawn) the INHIBITION was 2.71%.
In the case of `O=C(NC1CC1)C(c1ccccc1)N1CCn2c(nnc2C2CC2)C1` (stereo not drawn), the INHIBITION was 6.05%.
`Cc1nn(C)cc1CN(C)C(=O)c1ccccn1` gave an INHIBITION of 8.7%.
Work on `CCCNC(=O)COc1cccc(-c2nc(C(C)C)no2)c1` yielded an INHIBITION of 31.3%.
Work on `CCOc1ccc(CN(C)C(=O)NC(C)c2nncn2C)cc1` (stereo not drawn) yielded an INHIBITION of -6.75%.
Compound `Cn1cc(CNC2CCC(O)CC2)c(-c2cc3ccccc3o2)n1` (stereo not drawn) has an INHIBITION of 72.1%.
Compound `CN(C(=O)C1CCN(Cc2cnc3ccccn23)CC1)c1ccccc1` has an INHIBITION of 58.2%.
`CN1C(=O)CC[C@@H]2N(C(=O)CCc3cccnc3)CCCC[C@@]21C` was tested, and the INHIBITION was 44.3%.
`Cc1ccc(C(=O)NCC(O)c2ccc(F)c(F)c2)c(=O)[nH]1` (stereo not drawn) gave an INHIBITION of 26.6%.
For `Cc1cc(=O)n(CCNS(=O)(=O)c2ccccc2)cn1`, the INHIBITION was 31.3%.
With `CC(C)(C)c1noc(CCC(=O)NCC2CCS(=O)(=O)C2)n1` (stereo not drawn) the INHIBITION was 26.4%.
`O=C1NCC2(CCCN(Cc3ccc(Cl)s3)C2)Oc2ccccc21` (stereo not drawn) gave an INHIBITION of 43.7%.
Work on `O=C(NCc1ccccc1)N1CCC2(CC(=O)N(c3ccccc3)C2)C1` (stereo not drawn) yielded an INHIBITION of -14.7%.
Compound `CCOc1ccc(N2CCCN=C2NC(=O)c2ccc(Cl)cc2)cc1` has an INHIBITION of 19.3%.
Work on `COc1ccc(Br)c(C(=O)NCC2CC2)c1` yielded an INHIBITION of 90.2%.
With `CC(C)(C)c1cn2c(n1)C(CNCc1cnn3ccccc13)CCC2` (stereo not drawn) the INHIBITION was 51.1%.
In the case of `CC(NC(=O)N(C)Cc1cccc(OC(F)F)c1)c1nncn1C` (stereo not drawn), the INHIBITION was 68.2%.
For `CC(C)c1nc2n(n1)CC(NCc1ccncc1)CC2` (stereo not drawn), the INHIBITION was 0.79%.
In the case of `Cc1cccc(N2Cc3c(NC4CCCC4)ncnc3N(C)CC2=O)c1`, the INHIBITION was 7.66%.
`COCC(=O)N1CCC2(C1)c1ccccc1S(=O)(=O)N2CC1CC1` (stereo not drawn) showed an INHIBITION of 17.6%.
With `CS(=O)(=O)N1CCC2(CC1)CC(NCC1CC1)c1ccccc12` (stereo not drawn) the INHIBITION was 59.3%.
Work on `O=S1(=O)CCN2C(=N1)Oc1ccc(Cl)cc12` yielded an INHIBITION of 30.5%.
With `Cc1cc(=O)n2nc(Oc3cccc(C(N)=O)c3)sc2n1` the INHIBITION was 3.84%.
In the case of `CCNc1cc2c(nn1)CCN(C(=O)CCc1c(C)noc1C)C2`, the INHIBITION was 1.78%.
With `Cc1sc2nc(C(F)(F)F)nc(N3CCCN(C)CC3)c2c1C` the INHIBITION was 53.9%.
`c1cc(C2CC2)n2cnc(C3CN(Cc4nccs4)CCO3)c2c1` (stereo not drawn) gave an INHIBITION of 15.7%.
In the case of `Cc1cc(C)nc(C2CCN(C(=O)CCn3ncc4ccccc43)C2)n1` (stereo not drawn), the INHIBITION was 9.93%.
Compound `Cc1cc(C)c(C(=O)N2CCOCC2c2c(C)n[nH]c2C)o1` (stereo not drawn) has an INHIBITION of -8.4%.
With `CSc1ccc(NC(=O)Nc2ccc3c(c2)N(S(C)(=O)=O)CC3)cc1` the INHIBITION was 49%.
For `O=C(COc1cccc2c1CCC2=O)NCCSc1ccccc1`, the INHIBITION was -66.3%.
With `COCCc1noc(CNC2CCCC(C)(C)C2)n1` (stereo not drawn) the INHIBITION was 20.2%.
`Cc1cc(N)nc(SC2CCN(c3ccccc3F)C2=O)n1` (stereo not drawn) showed an INHIBITION of 56.5%.
In the case of `COc1ncccc1CNC(=O)Nc1cccnc1N1CCCC1`, the INHIBITION was 43.3%.
For `Cn1cc(S(=O)(=O)N2CCN(S(=O)(=O)c3ccc(Br)s3)CC2)cn1`, the INHIBITION was 43.2%.
`CN(C)CCN(C)C(=O)NC1CCC(Oc2ccccc2C#N)CC1` (stereo not drawn) was tested, and the INHIBITION was 34%.
Work on `CN(CC(=O)N1CCOCC(CO)C1)Cc1ccc(F)cc1` (stereo not drawn) yielded an INHIBITION of -12.1%.
`O=C1CC(c2cccnc2)c2c(sc3c2CCCC3)N1` (stereo not drawn) was tested, and the INHIBITION was 26.9%.
With `CCN(CC1CN(Cc2nccn2CC)CCO1)c1cccnn1` (stereo not drawn) the INHIBITION was 41.4%.
`OCCNc1cc(-c2nccnc2N2CCCC2)c2cc[nH]c2n1` showed an INHIBITION of 37.7%.
`Cc1cc2c(c(=O)n1CCC(=O)O)C=CC(C)(C)O2` was tested, and the INHIBITION was 10.9%.
Compound `Cc1nc[nH]c1C(=O)NCc1cccnc1N(C)C1CCCCC1` has an INHIBITION of 26.8%.
With `CN(C)c1ncccc1CNS(=O)(=O)c1ccccc1Cl` the INHIBITION was -4.16%.
In the case of `CNC(=O)CN1CCO[C@H]2CN(C(=O)C3CC3)C[C@H]21`, the INHIBITION was -8.85%.
`Cc1ccc2c(c1)C(NC1CC1)CC21CCNCC1` (stereo not drawn) showed an INHIBITION of 42.1%.
Compound `COc1ncccc1CNC(=O)c1cnccn1` has an INHIBITION of -12%.
`Cc1cccc(NC(=O)Cc2cnc3n(C)c(=O)[nH]c(=O)n23)c1` gave an INHIBITION of 27.5%.
In the case of `COc1cccc(N2CC3(CCN(c4cc(OC)ncn4)C3)CC2=O)c1` (stereo not drawn), the INHIBITION was 34.6%.
In the case of `Fc1ccccc1CN1C[C@@H]2CN(Cc3cccnc3)CCO[C@@H]2C1`, the INHIBITION was 27.5%.
Work on `CNC(=O)C1Cn2ccnc2C2(CCN(Cc3c(C)noc3C)CC2)O1` (stereo not drawn) yielded an INHIBITION of 3.11%.
Work on `CCn1cnnc1CNC(=O)N1CCN(Cc2ccsc2)CC1` yielded an INHIBITION of -63.3%.
Compound `Cc1occc1C(=O)N1CCC2(CC1)NC(=O)CC2c1cnn(C)c1` (stereo not drawn) has an INHIBITION of 42.1%.
For `Cn1cc(CN2CCc3c(nnn3C)C2COCc2ccccc2)cn1` (stereo not drawn), the INHIBITION was -90.3%.
`Cc1cccc(C2CCCN2C(=O)CCS(C)(=O)=O)c1C` (stereo not drawn) was tested, and the INHIBITION was -8.84%.
With `CCc1cc(N(C)CCc2c(C)n[nH]c2C)ncn1` the INHIBITION was 23%.
`O=C1NCCN2CCN(C(=O)Nc3ccc(-c4ccccc4)cc3)CC12` (stereo not drawn) gave an INHIBITION of 18.6%.
`Cc1ccc(CNC(C)c2ccc(N3CCN(C)CC3)c(F)c2)o1` (stereo not drawn) showed an INHIBITION of -11%.
`CCOC(=O)NCCC(=O)NCc1ccc(Oc2ccc(F)cc2)nc1` gave an INHIBITION of 61.5%.
`CN1CCN(C(=O)c2cccn2C)c2ccccc2C1` was tested, and the INHIBITION was -39.2%.
`Cc1c(-c2cc(C(F)(F)F)nc(N3CCC(N)CC3)n2)cnn1C` showed an INHIBITION of 50.8%.
`CC1CN(C)c2ccccc2CN1C(=O)c1cc[nH]c(=O)c1` (stereo not drawn) was tested, and the INHIBITION was -18.3%.
Compound `Cc1cccc(C(=O)Oc2cc(=O)n3cccc(C)c3n2)c1` has an INHIBITION of -51.1%.
For `CCc1ncc2c(n1)CN(CC(=O)Nc1ccc(Cl)cn1)CC2`, the INHIBITION was 67.2%.
`CC1c2ccsc2CCN1Cc1cc2c(cc1O)OCO2` (stereo not drawn) was tested, and the INHIBITION was 18.2%.
`Cc1[nH]c2ccc(Cl)cc2c1CCNc1ncnc2c1CCNC2` showed an INHIBITION of 92.5%.
`Cn1ccnc1CN1CC[C@H](O)[C@@H](n2ccc(=O)[nH]c2=O)CC1` was tested, and the INHIBITION was 22%.
In the case of `COCCC(=O)Nc1cc(CC(C)(C)C)n[nH]1`, the INHIBITION was -28.6%.
Compound `CC(C)c1noc(CNC2CCCN(Cc3noc(C4CC4)n3)C2)n1` (stereo not drawn) has an INHIBITION of -42.1%.
`COc1cccc(CN2CCCC3(CCN(C(=O)N4CCCC4)C3)C2)c1` (stereo not drawn) showed an INHIBITION of 8.74%.
`Cn1ccnc1CN1C[C@@H]2OCCN(c3ncccn3)[C@@H]2C1` gave an INHIBITION of 28.7%.
For `CCN1CCC2(CC1)CC(NC(=O)N(C)C)c1cc(C)ccc12` (stereo not drawn), the INHIBITION was 12.2%.
For `CCNC(=O)N1CCC2(C1)c1ccccc1S(=O)(=O)N2CCOC` (stereo not drawn), the INHIBITION was -1.15%.
`CN(CC(=O)N(C)C1CCCCC1)Cc1nc2ccccc2c(=O)[nH]1` gave an INHIBITION of 44.7%.
With `CCOCC(O)CN1CCN(C(=O)C(C)(C)CC)CC1` (stereo not drawn) the INHIBITION was 24%.
`O=S(=O)(c1ccc2c(c1)OCCO2)N1CCc2ccccc2C1` was tested, and the INHIBITION was 57.6%.
`COc1ccc(Oc2ncccc2C(N)=O)cc1CN1CCCC1` showed an INHIBITION of 51.2%.
Compound `CCOCC1CN(C(=O)C2=CCCC2)Cc2cnn(CC)c21` (stereo not drawn) has an INHIBITION of 42.6%.
Compound `O=C(c1cccnc1)N(CCO)Cc1cc(Br)ccc1F` has an INHIBITION of -5.1%.
Work on `COCC1CN(CCOc2ccc(Cl)cc2)Cc2c1cnn2C` (stereo not drawn) yielded an INHIBITION of 53.9%.
